Screening results from PubChem BioAssay.
A selection: hits, their analogues and other compounds. The true share with any hit is near 8%.
HT1080-NT tox: kills 2HG-producing HT-1080-NT fibrosarcoma cells; HT-1080-NT fibrosarcoma viability, CellTiter-Glo ATP luminescence, 48 h; Potency, µM (doses to about 46.1 µM), most hits filed as cytotoxic; 360,000 compounds, 1.6% hits; AID 686970;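 further: NT is the 2HG producing partner of a matched IDH1 knockdown line; nearly all actives have a fitted effect of over 55% in size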
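Compounds were tested in concentration-response format on HT-1080-NT cells for 48 hours at 37 degrees C. Cell viability came from CellTiter-Glo luminescence; curves were classified by r2, response magnitude and activity.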
KB-V1 cytotox: kills drug-selected multidrug resistant KB-V1 cells; Potency, µM (titrated, usually from 46.1 µM), usual class: cytotoxic; AID 1347076; 400,000 compounds, 3.4% hits; KB-V1 MDR cells viability, CellTiter-Glo, 72 h; further: nearly all actives have a fitted effect of over 60% in size
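Cytotoxicity toward P-gp-expressing KB-V1 cells was determined as loss of CellTiter-Glo luminescence after 72 h at 37 degrees C. Compounds were tested in quantitative HTS format across a concentration range, with curves fitted to normalized data.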
HT1080 IDH1KD tx: kills HT-1080 cells with IDH1 knockdown | HT-1080 IDH1 knockdown viability, ATP luminescence, 48 h | Potency, µM (series often up to 46.1 µM), hits mostly cytotoxic | 360,000 compounds, 2% hits | AID 686971
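HT-1080-IDH1KD cells (IDH1 knocked down), 750/well in RPMI with 5% FBS, treated with compound 48 h at 37 degrees C. Viability by CellTiter-Glo luminescence, normalised to DMSO and no-cell wells; concentration-response curves classed.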
KB-3-1 tox: KB-3-1 parental cell cytotoxicity; 400,000 compounds, 1.4% hits; KB-3-1 viability, CellTiter-Glo ATP luminescence, 72 h; Potency, µM (series often up to 46.1 µM), usual class: cytotoxic; further: nearly all actives have a fitted effect of over 60% in size
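Cytotoxicity in the drug-sensitive parental line KB-3-1 was scored as loss of CellTiter-Glo luminescence following 72 h incubation with compound. Values come from curve fitting of normalized concentration-response data.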
SW480 rerep: inducers of DNA re-replication in SW480 colon cancer cells; SW480 DNA re-replication, Hoechst DNA content imaging, 48 h; Potency, µM (titrated, usually from 46.1 µM), actives largely listed as activators; 340,000 compounds, 1.8% hits; further: nearly all actives have a fitted effect of over 55% in size
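Per well, 250 cells were exposed to pinned compound for 48 hr. Nuclear DNA was visualised with Hoechst (40 min, 37 C) and total object intensity recorded by fluorescence scanning.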
MCF10A rereplic: DNA re-replication induction in MCF 10a cells | MCF 10A DNA re-replication, Hoechst nuclear intensity, 48 h | Potency, µM (titrated, usually from 46.1 µM), most hits filed as activators | 350,000 compounds, 2.9% hits | AID 624296; further: nearly all actives have a fitted effect of over 50% in size
Large screens that a line does not name were inactive. The call rests on the fitted dose curve; in most records, active means well fitted curve in the direction sought with a large enough effect; inconclusive means small, poorly fitted or top-dose-only effect, or another doubt; inactive means no such curve, though single readings can be large; an effect the other way counts as inactive or inconclusive.

CCc1nc2ccc(C(=O)NC3CCN(C)CC3)cn2c1N(C)CCC(C)C	HT1080-NT tox 16µM, HT1080 IDH1KD tx inconclusive (no result: SW480 rerep, MCF10A rereplic)
COc1ccc(/C=N/NC(=O)c2cccc([N+](=O)[O-])c2)cc1OS(=O)(=O)c1ccc(C)cc1	HT1080-NT tox inconclusive, KB-V1 cytotox 21µM, HT1080 IDH1KD tx inconclusive, KB-3-1 tox inconclusive, SW480 rerep inconclusive, MCF10A rereplic inconclusive
Cn1c(/C(C#N)=C/c2ccncc2)nc2ccccc21	SW480 rerep 18.4µM, MCF10A rereplic inconclusive
COc1ccc2c(c1)C(=O)N1[C@H]3c4cc(Cl)ccc4OC[C@@H]3[C@H](c3ccccc3)[C@]1(C)C(=O)N2	HT1080-NT tox 6.5µM, KB-V1 cytotox inconclusive, HT1080 IDH1KD tx 15µM, KB-3-1 tox inconclusive, SW480 rerep 9.2µM, MCF10A rereplic inconclusive
CN(C)c1ccc(Sc2ccc3nc(N)nc(N)c3c2)cc1	HT1080-NT tox 2.3µM, KB-V1 cytotox 8.2µM, HT1080 IDH1KD tx 1.6µM, KB-3-1 tox 8.2µM (no result: SW480 rerep, MCF10A rereplic)
CCCCCCCCCC[n+]1cccc2cc(Br)ccc21	KB-V1 cytotox inconclusive, KB-3-1 tox 1.3µM (no result: HT1080-NT tox, HT1080 IDH1KD tx, SW480 rerep, MCF10A rereplic)
CCOC(=O)CCN(Cc1cccs1)S(=O)(=O)c1ccc(Cl)cc1	KB-V1 cytotox 15µM
COc1ccc(-n2c(CCc3ccccc3)nnc2SCC(=O)c2ccccc2)cc1	KB-V1 cytotox 9.2µM, KB-3-1 tox inconclusive, MCF10A rereplic inconclusive
COc1ccc(C(=O)Nc2ccc3c(c2)OCCO3)cc1Br	none
CCN1C(=O)[C@H]2[C@@H](c3ccc(-c4ccc5c(c4)OCO5)c(OC)c3)N[C@@](Cc3ccccc3)(C(=O)OC)[C@H]2C1=O	KB-V1 cytotox inconclusive, MCF10A rereplic inconclusive
CCC(=O)Nc1ccc(O)cc1	none (no result: HT1080-NT tox, KB-V1 cytotox, HT1080 IDH1KD tx, KB-3-1 tox)
COCCCNC(=O)c1sc2nc(C)c(C(=O)Nc3ccc(C)cc3C)c(-c3ccc(Br)cc3)c2c1N	none (no result: HT1080-NT tox, HT1080 IDH1KD tx, SW480 rerep, MCF10A rereplic)
CCN(CC)S(=O)(=O)c1cc(C(=O)NC2CCCCC2)ccc1C	KB-V1 cytotox 13µM
COc1ccc(NC(=O)COC(=O)C2CC(=O)N(Cc3ccc(C)cc3)C2)cc1 (stereo not drawn)	MCF10A rereplic inconclusive
CCC(C)(C)NC(=O)CN(C(=O)c1csnn1)c1cccc2c1CCCC2	KB-V1 cytotox inconclusive, MCF10A rereplic inconclusive
COc1cccc(N2CCN(c3ccc(S(=O)(=O)N4CCN(C)CC4)cc3[N+](=O)[O-])CC2)c1	KB-V1 cytotox inconclusive, KB-3-1 tox inconclusive, MCF10A rereplic inconclusive
CCCCCCCCCCCC[n+]1ccc2ccccc2c1	SW480 rerep inconclusive (no result: HT1080-NT tox, KB-V1 cytotox, HT1080 IDH1KD tx, KB-3-1 tox)
COc1cc(C(=O)NCc2cccc3ccccc23)cc(Cl)c1OC	KB-V1 cytotox 18µM, MCF10A rereplic inconclusive
COc1ccc2c(CN(C)c3ccccc3)cc(=O)oc2c1	KB-V1 cytotox 18.4µM
Cc1cn(CCC(=O)Nc2ccccc2N2CCOCC2)c2ccccc12	none
O=C(/C=C/c1ccc2c(c1)OCO2)NCCS(=O)(=O)N1CCN(c2ccc(F)cc2)CC1	KB-V1 cytotox inconclusive, HT1080 IDH1KD tx inconclusive, KB-3-1 tox inconclusive
COc1ccc(-c2csc3nc(-c4ccc(C)cc4)oc(=O)c23)cc1OC	KB-V1 cytotox inconclusive, KB-3-1 tox inconclusive, SW480 rerep inconclusive, MCF10A rereplic inconclusive
COc1ccc(NC(=O)CCNC(=O)N2CC(=O)Nc3ccccc32)cc1OC	none (no result: SW480 rerep, MCF10A rereplic)
CC(C)(C)SCCNC(=O)CN(c1ccc(F)c(Cl)c1)S(C)(=O)=O	KB-V1 cytotox 18.4µM
O=C(CCSc1nc(-c2ccc3c(c2)OCO3)cc(C(F)(F)F)n1)NCc1ccccc1	HT1080 IDH1KD tx inconclusive, MCF10A rereplic inconclusive
Cc1cccc(C)c1OCCCCc1c(C)n[nH]c1C	KB-V1 cytotox inconclusive, HT1080 IDH1KD tx inconclusive
COc1ccc(C2=C(Nc3ccc(C)cc3C)c3ccccc3C2=O)cc1	none (no result: HT1080-NT tox, HT1080 IDH1KD tx, SW480 rerep, MCF10A rereplic)
